{
  "source": "paper PMC4336329",
  "about": "(PLoS ONE, 2015)",
  "note": "About 14,000 (4.5%) of roughly 310,000 compounds showed an effect of 50% or more. Effects have a minus sign here. The list comes from a sample in which strong results are over-represented; it also holds similar structures and randomly drawn compounds.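 Note: peak tail current of the secondary pulse compared with the same well before compound.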",
  "data": [
    {"target": "human ether-à-go-go-related gene (hERG) potassium channel (human, UniProt Q12809)", "sequence (Q12809 whole entry, looked up)": "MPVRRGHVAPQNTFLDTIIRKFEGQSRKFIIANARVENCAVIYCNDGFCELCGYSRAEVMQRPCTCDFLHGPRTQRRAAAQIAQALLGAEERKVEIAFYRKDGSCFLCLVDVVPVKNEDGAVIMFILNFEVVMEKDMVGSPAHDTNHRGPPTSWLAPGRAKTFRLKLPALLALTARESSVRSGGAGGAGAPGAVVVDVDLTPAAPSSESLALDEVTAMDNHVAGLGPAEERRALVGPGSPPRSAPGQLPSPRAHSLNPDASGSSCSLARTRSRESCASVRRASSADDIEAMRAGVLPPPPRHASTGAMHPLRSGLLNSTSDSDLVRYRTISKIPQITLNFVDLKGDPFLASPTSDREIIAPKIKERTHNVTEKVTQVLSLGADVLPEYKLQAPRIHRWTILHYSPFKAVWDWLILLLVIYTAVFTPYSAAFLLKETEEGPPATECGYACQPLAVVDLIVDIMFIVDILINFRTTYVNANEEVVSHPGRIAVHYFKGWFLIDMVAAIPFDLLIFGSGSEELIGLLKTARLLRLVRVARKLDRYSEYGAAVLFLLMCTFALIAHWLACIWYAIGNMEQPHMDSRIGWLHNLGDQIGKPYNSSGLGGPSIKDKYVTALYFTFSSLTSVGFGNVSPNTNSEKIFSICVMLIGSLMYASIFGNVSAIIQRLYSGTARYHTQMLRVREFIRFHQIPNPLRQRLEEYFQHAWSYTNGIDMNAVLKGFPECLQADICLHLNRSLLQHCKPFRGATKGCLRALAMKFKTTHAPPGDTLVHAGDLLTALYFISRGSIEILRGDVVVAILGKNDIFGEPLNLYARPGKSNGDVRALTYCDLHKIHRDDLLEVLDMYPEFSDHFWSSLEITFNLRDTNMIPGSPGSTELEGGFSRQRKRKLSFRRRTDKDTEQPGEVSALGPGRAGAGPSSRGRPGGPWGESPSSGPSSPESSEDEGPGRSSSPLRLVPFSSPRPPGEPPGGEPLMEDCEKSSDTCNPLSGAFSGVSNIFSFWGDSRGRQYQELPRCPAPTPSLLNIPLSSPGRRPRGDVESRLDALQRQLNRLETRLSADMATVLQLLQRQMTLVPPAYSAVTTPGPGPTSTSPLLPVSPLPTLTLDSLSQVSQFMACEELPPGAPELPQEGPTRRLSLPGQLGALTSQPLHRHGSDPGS", "assay": "primary screen, population patch clamp on CHO cells stably expressing hERG; higher = less effect of the substance", "units": {"hERG current change (%, negative = inhibition) at 10uM": "%"}, "values": [
      {"smiles": "CCC(C)[C@H](NC(=O)C1CCN(C(=O)[C@H](Cc2ccccc2)NC(=O)OC(C)(C)C)CC1)C(=O)O", "note": "(some centres unmarked)", "hERG current change (%, negative = inhibition) at 10uM": -1.42},
      {"smiles": "O=C(Cc1ccccc1)N1CCC(c2nc(-c3ccc(F)cc3)no2)CC1", "hERG current change (%, negative = inhibition) at 10uM": -50.6},
      {"smiles": "Cn1cnc2c1c(=O)n(CC(O)CO)c(=O)n2C", "note": "(centres unmarked)", "hERG current change (%, negative = inhibition) at 10uM": 23},
      {"smiles": "O=C(Cn1cnc2c(nnn2Cc2ccc(F)cc2)c1=O)NCc1ccco1", "hERG current change (%, negative = inhibition) at 10uM": -18.2},
      {"smiles": "O=[N+]([O-])c1ccc(N2CCCCC2)cn1", "hERG current change (%, negative = inhibition) at 10uM": 8.92},
      {"smiles": "CC(C)=CCN1CCN(Cc2cccnc2)CC1CCO", "note": "(centres unmarked)", "hERG current change (%, negative = inhibition) at 10uM": -1.24},
      {"smiles": "O=C(c1cc(COc2ccc(F)cc2Cl)on1)N1CCCCCCC1", "hERG current change (%, negative = inhibition) at 10uM": 0.909},
      {"smiles": "COc1ccc(C2NC(c3ccc(OC)cc3)C([N+](=O)[O-])C(C)(C)C2[N+](=O)[O-])cc1", "note": "(centres unmarked)", "hERG current change (%, negative = inhibition) at 10uM": 41.2},
      {"smiles": "O=C1Nc2ccccc2/C1=N\\N1CCOCC1", "hERG current change (%, negative = inhibition) at 10uM": 2.95},
      {"smiles": "O=[N+]([O-])c1cc([N+](=O)[O-])c2nonc2c1Nc1ccccc1O", "hERG current change (%, negative = inhibition) at 10uM": 10.3},
      {"smiles": "O=C(NCCCN1CCOCC1)c1ccccc1NS(=O)(=O)c1ccc(Br)cc1", "hERG current change (%, negative = inhibition) at 10uM": -56.1},
      {"smiles": "O=C(CCc1ccccc1)NCC(=O)N/N=C/c1ccc(O)cc1O", "hERG current change (%, negative = inhibition) at 10uM": -8.41},
      {"smiles": "O=C(COc1ccc(-c2ccccc2)cc1)N1CCN(C(=O)c2cccnc2)CC1", "hERG current change (%, negative = inhibition) at 10uM": -57.9},
      {"smiles": "CCN(CC)C(=O)C1CCN(Cc2cccc(OCc3ccccc3)c2)CC1.O=C(O)C(=O)O", "hERG current change (%, negative = inhibition) at 10uM": -39.6},
      {"smiles": "COc1ccc(/C=N/n2c(-c3cc(C)[nH]n3)n[nH]c2=S)cc1OC", "hERG current change (%, negative = inhibition) at 10uM": 18.6},
      {"smiles": "COc1ccc(NC(=O)c2cccc(OC(F)F)c2)cc1Cl", "hERG current change (%, negative = inhibition) at 10uM": -22.2},
      {"smiles": "Cc1c(NC(=O)c2ccc([N+](=O)[O-])o2)cccc1-c1nc2ncccc2o1", "hERG current change (%, negative = inhibition) at 10uM": -11.8},
      {"smiles": "COc1cc(CNn2cnnc2)ccc1OCC(=O)NC(C)(C)C", "hERG current change (%, negative = inhibition) at 10uM": 1.29},
      {"smiles": "CN(C(=O)c1cc2c(s1)-c1ccccc1S(=O)(=O)C2)c1ccccc1F", "hERG current change (%, negative = inhibition) at 10uM": -3.69},
      {"smiles": "COC(=O)CSc1ncnc2c1sc1nc(-c3ccco3)c3c(c12)CC(C)(C)OC3", "hERG current change (%, negative = inhibition) at 10uM": 3.01},
      {"smiles": "O=C(Nc1ccc(Cl)cc1)C1CCCN(c2ncnc3c2nc2n3CCCCC2)C1", "note": "(centres unmarked)", "hERG current change (%, negative = inhibition) at 10uM": -50.1},
      {"smiles": "C[C@@H](NC(=O)c1[nH]cnc1C(=O)Nc1nccs1)c1ccccc1", "hERG current change (%, negative = inhibition) at 10uM": -3.32},
      {"smiles": "O=C(c1ccc2ccccc2n1)N1CCN(c2ccccc2)CC1", "hERG current change (%, negative = inhibition) at 10uM": -3.81},
      {"smiles": "Cc1ccc(S(=O)(=O)c2c(C)nn(C(C)(C)C)c2OC(=O)c2ccc(Br)o2)cc1", "hERG current change (%, negative = inhibition) at 10uM": 7.32},
      {"smiles": "COc1ccc(-n2c(SCC(=O)Nc3ccccc3)nc3c(c2=O)SCC3)cc1", "hERG current change (%, negative = inhibition) at 10uM": -18.7},
      {"smiles": "COCCN(CCOC)c1nc(-c2ccc([N+](=O)[O-])cc2)nc2ccccc12", "hERG current change (%, negative = inhibition) at 10uM": -34.3},
      {"smiles": "CCS(=O)(=O)n1nc(-c2ccc(OC)cc2)nc1N", "hERG current change (%, negative = inhibition) at 10uM": 11.6},
      {"smiles": "Cl.Clc1ccc(OCCOCCN2CCc3ccccc3C2)c(Cl)c1", "hERG current change (%, negative = inhibition) at 10uM": -69.8},
      {"smiles": "CCCNC(=O)Cc1c(C)n(C(=O)c2ccc(Cl)cc2)c2ccc(OC)cc12", "hERG current change (%, negative = inhibition) at 10uM": 14.6},
      {"smiles": "CCCC1CCC(c2nc(-c3cccnc3)no2)CC1", "note": "(centres unmarked)", "hERG current change (%, negative = inhibition) at 10uM": 2.03},
      {"smiles": "CC(C)N1CCc2c(sc(NC(=O)CCS(=O)(=O)c3ccccc3)c2C#N)C1.Cl", "hERG current change (%, negative = inhibition) at 10uM": -9.63},
      {"smiles": "O=C(Nc1ccccc1C(=O)Nc1ccc(Br)cn1)c1cccc([N+](=O)[O-])c1", "hERG current change (%, negative = inhibition) at 10uM": 16.6},
      {"smiles": "O=C(Nc1cccc(F)c1)c1cc(S(=O)(=O)NCCC2=CCCCC2)ccc1F", "hERG current change (%, negative = inhibition) at 10uM": 17.4},
      {"smiles": "COc1ccc([C@H]2CC(=O)C=C(/C=C/c3ccc(C(F)(F)F)cc3)C2)cc1", "hERG current change (%, negative = inhibition) at 10uM": -62.9},
      {"smiles": "CCn1c(=O)cc(SCC(=O)NCCCN2CCN(c3ccccc3F)CC2)c2ccccc21", "hERG current change (%, negative = inhibition) at 10uM": -62.2},
      {"smiles": "O=C(Nc1ccc(S(=O)(=O)Nc2ncccn2)cc1)c1cccc(S(=O)(=O)N2CCCC2)c1", "hERG current change (%, negative = inhibition) at 10uM": -4.1},
      {"smiles": "COc1ccc(NC(=O)Cn2cc(C#N)c3ccccc32)cc1", "hERG current change (%, negative = inhibition) at 10uM": 15.3},
      {"smiles": "CCOC(=O)c1cnc2ccc(Br)cc2c1NCCCN1CCOCC1", "hERG current change (%, negative = inhibition) at 10uM": -39},
      {"smiles": "CCc1nnc(NC(=O)CSc2ccc(-c3ccccc3OC)nn2)s1", "hERG current change (%, negative = inhibition) at 10uM": -7.08},
      {"smiles": "Cn1c(NC(=O)c2ccccc2)c(-c2cccs2)c(=O)c2ccccc21", "hERG current change (%, negative = inhibition) at 10uM": 7.07},
      {"smiles": "C=CCn1c(SCC(=O)Nc2ccc(C(=O)O)cc2)nnc1-c1cccnc1", "hERG current change (%, negative = inhibition) at 10uM": 34.6},
      {"smiles": "Cc1cccc(S(=O)(=O)c2c(N)n(/N=C/c3cccnc3)c3nc4ccccc4nc23)c1", "hERG current change (%, negative = inhibition) at 10uM": -4.67},
      {"smiles": "COc1ccc(OC)c(S(=O)(=O)NCc2ccccn2)c1", "hERG current change (%, negative = inhibition) at 10uM": 11.9},
      {"smiles": "OCCC1CN(Cc2cnn(-c3ccc(F)cc3)c2)CCN1Cc1ccsc1", "note": "(centres unmarked)", "hERG current change (%, negative = inhibition) at 10uM": -65.7}
    ]}
  ]
}
